Laboratory results from the supplement of paper PMC8728848.
Shown is part of a subset that was picked to be rich in the strongest signals.

Columns and labels:
Experiment in all cases: glycan array binding signal (z-score within array); higher = stronger binding
Glc(b1-4)Glc = settings: glycan notation: IUPAC condensed, linker removed
How it was run: (§1)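 The binding signal is a Z-score computed within each array. Data were drawn from 3228 arrays in the Consortium for Functional Glycomics database, restricted to those with a known protein sequence. Scores were averaged over arrays of the same protein sequence at different concentrations or buffers, and over linkers, and negative values can be taken as non-binding.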

Glc(a1-6)Glc(a1-6)Glc = settings: glycan notation: IUPAC condensed, linker removed
How it was run: as §1

[1] = system: GlcNAc(a1-4)Gal(b1-4)GlcNAc(b1-3)Gal(b1-4)GlcNAc(b1-3)Gal(b1-4)GlcNAc; settings: glycan notation: IUPAC condensed, linker removed
How it was run: as §1

[2] = system: GlcNAc(a1-4)Gal(b1-4)GlcNAc(b1-3)Gal(b1-4)GlcNAc; settings: glycan notation: IUPAC condensed, linker removed
How it was run: as §1

[3] = system: GlcNAc(b1-2)Man(a1-3)[GlcNAc(b1-2)Man(a1-6)]Man(b1-4)GlcNAc(b1-4)[Fuc(a1-6)]GlcNAc; settings: glycan notation: IUPAC condensed, linker removed
How it was run: as §1

[4] = system: GlcNAc(a1-3)Gal(b1-4)GlcNAc; settings: glycan notation: IUPAC condensed, linker removed
How it was run: as §1

[5] = system: GlcNAc(a1-6)Gal(b1-4)GlcNAc; settings: glycan notation: IUPAC condensed, linker removed; mutation: D138V, E140I
How it was run: as §1

Glc(b1-6)Glc = settings: glycan notation: IUPAC condensed, linker removed
How it was run: as §1

[6] = system: GlcNAc(b1-2)Gal(b1-3)GalNAc; settings: glycan notation: IUPAC condensed, linker removed
How it was run: as §1

[7] = system: GlcNAc(a1-4)Gal(b1-4)GlcNAc(b1-3)Gal(b1-4)Glc; settings: glycan notation: IUPAC condensed, linker removed
How it was run: as §1

[8] = system: GlcNAc(b1-2)Man(a1-3)[GlcNAc(b1-2)Man(a1-6)]Man(b1-4)GlcNAc(b1-4)GlcNAc; settings: glycan notation: IUPAC condensed, linker removed
How it was run: as §1

[9] = system: GlcNAc(b1-2)Man(a1-3)[GlcNAc(b1-4)][GlcNAc(b1-2)Man(a1-6)]Man(b1-4)GlcNAc(b1-4)[Fuc(a1-6)]GlcNAc; settings: glycan notation: IUPAC condensed, linker removed
How it was run: as §1

[10] = system: GlcNAc(b1-2)[GlcNAc(b1-4)]Man(a1-3)[GlcNAc(b1-4)][GlcNAc(b1-2)Man(a1-6)]Man(b1-4)GlcNAc(b1-4)GlcNAc; settings: glycan notation: IUPAC condensed, linker removed; mutation: R125K
How it was run: as §1

[11] = system: GlcNAc(b1-2)[GlcNAc(b1-6)]Man(a1-6)[GlcNAc(b1-2)Man(a1-3)][GlcNAc(b1-4)]Man(b1-4)GlcNAc(b1-4)GlcNAc; settings: glycan notation: IUPAC condensed, linker removed
How it was run: as §1

[12] = system: GlcNAc(b1-2)[GlcNAc(b1-6)]Man(a1-6)[GlcNAc(b1-4)][GlcNAc(b1-2)Man(a1-3)]Man(b1-4)GlcNAc(b1-4)GlcNAc; settings: glycan notation: IUPAC condensed, linker removed; mutation: R125K
How it was run: as §1

[13] = system: GlcNAc(b1-2)Man(a1-3)[GlcNAc(b1-4)][GlcNAc(b1-2)Man(a1-6)]Man(b1-4)GlcNAc(b1-4)GlcNAc; settings: glycan notation: IUPAC condensed, linker removed
How it was run: as §1

GlcA(b1-3)Gal = settings: glycan notation: IUPAC condensed, linker removed
How it was run: as §1

GlcA(b1-3)GlcNAc = settings: glycan notation: IUPAC condensed, linker removed
How it was run: as §1

[14] = system: GlcNAc(a1-4)Gal(b1-4)GlcNAc(b1-3)Gal(b1-4)[Fuc(a1-3)]GlcNAc(b1-3)Gal(b1-4)[Fuc(a1-3)]GlcNAc; settings: glycan notation: IUPAC condensed, linker removed
How it was run: as §1

[15] = system: GlcNAc(b1-3)Gal(b1-4)GlcNAc(b1-2)[GlcNAc(b1-3)Gal(b1-4)GlcNAc(b1-6)]Man(a1-6)[GlcNAc(b1-3)Gal(b1-4)GlcNAc(b1-2)Man(a1-3)]Man(b1-4)GlcNAc(b1-4)GlcNAc; settings: glycan notation: IUPAC condensed, linker removed
How it was run: as §1

Neurocan (Homo sapiens), O14594, sequence (O14594 other isoform, or with tags, fused parts or gaps): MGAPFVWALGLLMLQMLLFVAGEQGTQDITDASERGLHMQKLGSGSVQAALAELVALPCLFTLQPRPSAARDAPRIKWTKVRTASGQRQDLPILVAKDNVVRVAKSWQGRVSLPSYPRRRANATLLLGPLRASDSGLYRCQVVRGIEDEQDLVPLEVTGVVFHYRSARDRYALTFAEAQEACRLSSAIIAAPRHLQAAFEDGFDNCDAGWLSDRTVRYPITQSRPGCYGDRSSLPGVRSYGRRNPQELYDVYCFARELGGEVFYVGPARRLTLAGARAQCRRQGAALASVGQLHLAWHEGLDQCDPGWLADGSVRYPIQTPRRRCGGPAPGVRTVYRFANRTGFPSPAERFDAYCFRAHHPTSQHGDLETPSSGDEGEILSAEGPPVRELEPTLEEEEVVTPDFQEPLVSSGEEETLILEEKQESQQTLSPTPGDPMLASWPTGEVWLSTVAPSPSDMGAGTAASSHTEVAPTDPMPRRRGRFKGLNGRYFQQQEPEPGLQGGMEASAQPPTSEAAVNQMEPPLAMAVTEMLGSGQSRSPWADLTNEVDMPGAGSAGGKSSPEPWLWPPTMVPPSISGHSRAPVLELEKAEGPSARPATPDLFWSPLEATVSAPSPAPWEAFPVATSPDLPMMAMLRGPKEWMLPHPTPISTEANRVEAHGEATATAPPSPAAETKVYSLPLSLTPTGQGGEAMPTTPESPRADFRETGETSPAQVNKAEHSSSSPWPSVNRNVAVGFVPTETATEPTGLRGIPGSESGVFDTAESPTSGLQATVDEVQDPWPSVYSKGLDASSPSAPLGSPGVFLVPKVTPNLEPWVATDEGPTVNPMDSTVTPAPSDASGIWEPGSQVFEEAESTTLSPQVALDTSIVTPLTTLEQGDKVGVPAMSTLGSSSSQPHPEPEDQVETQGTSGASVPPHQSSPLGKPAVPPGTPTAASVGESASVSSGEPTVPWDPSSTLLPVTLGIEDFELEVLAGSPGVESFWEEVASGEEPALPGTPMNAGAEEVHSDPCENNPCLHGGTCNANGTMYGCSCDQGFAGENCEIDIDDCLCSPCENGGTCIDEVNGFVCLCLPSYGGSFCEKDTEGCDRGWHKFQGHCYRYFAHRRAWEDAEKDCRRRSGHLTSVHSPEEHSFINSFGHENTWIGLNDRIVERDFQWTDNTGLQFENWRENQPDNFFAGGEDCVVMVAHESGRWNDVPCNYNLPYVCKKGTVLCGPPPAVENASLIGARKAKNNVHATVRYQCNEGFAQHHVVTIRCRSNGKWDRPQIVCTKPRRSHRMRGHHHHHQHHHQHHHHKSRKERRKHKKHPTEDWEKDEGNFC
PILRb (Mus musculus), Q2YSF2, sequence (Q2YSF2 entry or part of it): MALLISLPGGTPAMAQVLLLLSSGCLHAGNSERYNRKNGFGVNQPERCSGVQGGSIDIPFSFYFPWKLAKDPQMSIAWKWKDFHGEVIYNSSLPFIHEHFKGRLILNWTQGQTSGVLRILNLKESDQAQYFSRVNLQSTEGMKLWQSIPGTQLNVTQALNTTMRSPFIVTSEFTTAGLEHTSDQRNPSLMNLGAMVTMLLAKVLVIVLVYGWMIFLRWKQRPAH
CHI3L1 (Homo sapiens), P36222, sequence (P36222 whole entry): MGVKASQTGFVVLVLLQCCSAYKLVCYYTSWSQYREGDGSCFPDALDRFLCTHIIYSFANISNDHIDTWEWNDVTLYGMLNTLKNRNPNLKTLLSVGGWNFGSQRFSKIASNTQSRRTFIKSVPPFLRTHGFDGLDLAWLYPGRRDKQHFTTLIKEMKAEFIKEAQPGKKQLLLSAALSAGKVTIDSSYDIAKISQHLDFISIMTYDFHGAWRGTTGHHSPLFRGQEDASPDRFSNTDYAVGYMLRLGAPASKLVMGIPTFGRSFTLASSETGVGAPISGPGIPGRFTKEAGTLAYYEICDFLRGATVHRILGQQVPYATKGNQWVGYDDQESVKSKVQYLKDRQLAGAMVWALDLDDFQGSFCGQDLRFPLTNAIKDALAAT
CHT (Homo sapiens), sequence (chain, as listed by the source): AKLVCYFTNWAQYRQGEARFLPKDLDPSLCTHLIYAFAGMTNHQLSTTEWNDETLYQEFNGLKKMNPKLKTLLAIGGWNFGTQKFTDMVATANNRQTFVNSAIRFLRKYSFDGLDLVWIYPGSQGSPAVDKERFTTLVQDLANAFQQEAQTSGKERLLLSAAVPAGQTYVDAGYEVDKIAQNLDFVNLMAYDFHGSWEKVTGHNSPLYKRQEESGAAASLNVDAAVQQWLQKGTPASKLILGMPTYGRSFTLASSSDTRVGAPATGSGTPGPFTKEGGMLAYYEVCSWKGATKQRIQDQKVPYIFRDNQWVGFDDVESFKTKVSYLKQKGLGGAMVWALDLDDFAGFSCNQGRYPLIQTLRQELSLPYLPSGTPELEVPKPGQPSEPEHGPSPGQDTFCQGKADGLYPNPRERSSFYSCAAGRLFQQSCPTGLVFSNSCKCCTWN
C3b (Homo sapiens), P01024, sequence (P01024 23-667): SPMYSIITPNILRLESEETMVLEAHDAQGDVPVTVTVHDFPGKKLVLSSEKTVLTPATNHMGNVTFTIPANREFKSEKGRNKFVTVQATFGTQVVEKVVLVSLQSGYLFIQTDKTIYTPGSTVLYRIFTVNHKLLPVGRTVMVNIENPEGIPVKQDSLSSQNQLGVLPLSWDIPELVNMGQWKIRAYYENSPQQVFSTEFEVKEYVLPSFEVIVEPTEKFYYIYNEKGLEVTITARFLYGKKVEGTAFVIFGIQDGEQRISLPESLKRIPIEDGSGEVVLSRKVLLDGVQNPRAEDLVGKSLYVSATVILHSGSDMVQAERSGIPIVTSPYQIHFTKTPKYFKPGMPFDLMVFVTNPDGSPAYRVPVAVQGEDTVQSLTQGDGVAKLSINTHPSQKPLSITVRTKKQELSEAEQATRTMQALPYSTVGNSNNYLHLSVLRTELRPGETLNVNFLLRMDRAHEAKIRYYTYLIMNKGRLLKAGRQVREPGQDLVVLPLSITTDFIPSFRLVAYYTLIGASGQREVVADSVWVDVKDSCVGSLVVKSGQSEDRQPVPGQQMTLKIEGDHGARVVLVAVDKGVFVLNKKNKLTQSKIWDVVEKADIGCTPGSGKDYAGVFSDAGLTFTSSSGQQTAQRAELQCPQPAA
PILRa (Mus musculus), Q2YSF3, sequence (Q2YSF3 entry or part of it): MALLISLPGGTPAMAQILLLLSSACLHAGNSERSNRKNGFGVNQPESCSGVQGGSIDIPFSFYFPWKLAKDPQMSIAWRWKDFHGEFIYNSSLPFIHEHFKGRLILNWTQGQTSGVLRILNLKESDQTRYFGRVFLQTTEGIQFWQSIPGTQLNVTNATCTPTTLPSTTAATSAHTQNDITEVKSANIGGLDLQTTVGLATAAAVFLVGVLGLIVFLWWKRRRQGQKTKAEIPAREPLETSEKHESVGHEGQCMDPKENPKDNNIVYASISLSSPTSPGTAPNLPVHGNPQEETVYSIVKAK
Aggrecan (Rattus norvegicus), NP_071526, sequence (chain, as listed by the source): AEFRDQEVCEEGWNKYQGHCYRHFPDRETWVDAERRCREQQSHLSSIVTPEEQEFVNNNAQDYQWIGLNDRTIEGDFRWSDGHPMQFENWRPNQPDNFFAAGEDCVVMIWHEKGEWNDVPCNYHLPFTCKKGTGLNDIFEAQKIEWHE
Regenerating Gene IV (Homo sapiens), Q9BYZ8, sequence (Q9BYZ8 whole entry, looked up): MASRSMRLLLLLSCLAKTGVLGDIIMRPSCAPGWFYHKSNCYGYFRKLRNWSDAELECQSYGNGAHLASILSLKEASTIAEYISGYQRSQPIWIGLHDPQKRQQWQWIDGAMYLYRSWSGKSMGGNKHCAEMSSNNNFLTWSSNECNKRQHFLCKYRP
6RG (Lolium perenne), B9U140, sequence (B9U140 entry or part of it): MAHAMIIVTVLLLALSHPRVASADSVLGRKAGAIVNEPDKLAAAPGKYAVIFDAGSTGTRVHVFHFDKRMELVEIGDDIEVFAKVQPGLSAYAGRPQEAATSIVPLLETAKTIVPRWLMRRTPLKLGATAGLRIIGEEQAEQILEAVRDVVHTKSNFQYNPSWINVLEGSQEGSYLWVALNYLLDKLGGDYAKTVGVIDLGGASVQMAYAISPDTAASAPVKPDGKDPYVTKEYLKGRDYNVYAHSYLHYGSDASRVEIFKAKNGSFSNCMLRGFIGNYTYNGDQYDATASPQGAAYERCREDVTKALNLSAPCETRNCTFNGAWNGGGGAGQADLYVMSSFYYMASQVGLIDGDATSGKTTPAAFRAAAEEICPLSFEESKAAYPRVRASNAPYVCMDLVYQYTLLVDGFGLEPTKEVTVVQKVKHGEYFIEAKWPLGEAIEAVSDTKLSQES
Avaren (Actinomycete K97), sequence (chain, as listed by the source): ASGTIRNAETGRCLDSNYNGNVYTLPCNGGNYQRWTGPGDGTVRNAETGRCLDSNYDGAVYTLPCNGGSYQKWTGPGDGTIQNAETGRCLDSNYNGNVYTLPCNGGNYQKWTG

Substance: Regenerating Gene IV (Homo sapiens), Q9BYZ8
- glycan array binding signal (z-score) (Glc(b1-4)Glc): 5.46

Substance: CHI3L1 (Homo sapiens), P36222
- glycan array binding signal (z-score) (Glc(a1-6)Glc(a1-6)Glc): -0.073
- glycan array binding signal (z-score) [1]: -0.129

Substance: PILRb (Mus musculus), Q2YSF2
- glycan array binding signal (z-score) [2]: 0.156
- glycan array binding signal (z-score) [3]: 0.569

Substance: CHT (Homo sapiens)
- glycan array binding signal (z-score) ([4]; mutation: D138V, E140I): -0.189
- glycan array binding signal (z-score) [5]: -0.177

Substance: C3b (Homo sapiens), P01024
- glycan array binding signal (z-score) (Glc(b1-6)Glc): 3.33
- glycan array binding signal (z-score) [6]: -0.291

Substance: Siglec-8 (Homo sapiens), Q9NYZ4
- glycan array binding signal (z-score) [7]: -0.267
- glycan array binding signal (z-score) [8]: -0.041
- glycan array binding signal (z-score) [9]: 0.376
- glycan array binding signal (z-score) [10]: 5.14
- glycan array binding signal (z-score) [11]: -0.061
- glycan array binding signal (z-score) [12]: -0.415

Substance: Avaren (Actinomycete K97)
- glycan array binding signal (z-score) [13]: -0.134

Substance: PILRa (Mus musculus), Q2YSF3
- glycan array binding signal (z-score) (Glc(a1-6)Glc(a1-6)Glc): -0.233
- glycan array binding signal (z-score) (Glc(b1-6)Glc): -0.169

Substance: Neurocan (Homo sapiens), O14594
- glycan array binding signal (z-score) (GlcA(b1-3)Gal): 0.453
- glycan array binding signal (z-score) (GlcA(b1-3)GlcNAc): 10.5
- glycan array binding signal (z-score) [7]: -0.326
- glycan array binding signal (z-score) [14]: 4.73
- glycan array binding signal (z-score) [8]: -0.834

Substance: Aggrecan (Rattus norvegicus), NP_071526
- glycan array binding signal (z-score) [14]: 0.828

Substance: 6RG (Lolium perenne), B9U140
- glycan array binding signal (z-score) [4]: -0.228

Substance: MpAFP RI GFP (Marinomonas primoryensis)
- glycan array binding signal (z-score) [15]: 5.77
